Values joined by “and” are separate entries in the source; they are usually repeats but may differ in a detail not shown here. Identical values can stand only once. About 2,000 (36%) of roughly 5,500 compounds were called active. Inconclusive results (about 18%) are left out. Cut-off read from the data, not from the text of the source: active = normalized growth mostly below about 0.91 (no sharp cut-off); inconclusive = no clear call, values can overlap the other calls; inactive = mostly above about 0.92. This is one part of the list.
Test: chemical genetic growth profiling, strain panel (AID 1159580);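 note: tested at 20 µM; growth read once vehicle control cultures reached saturation at 30 °C; 1 = growth at the plate median or of vehicle wells; lower values mean less growth of the strain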
Conditions: S. cerevisiae deletion strains, growth OD

Measured: normalized growth

C=C1CCC2C(CC2(C)C)C(=O)CCC1O (stereo unspecified)
inactive: locus YAL013W, strain DEP1, stronger effect = lower value 0.984 | locus YAL021C, strain ccr4, stronger effect = lower value 0.94 | locus YAL026C, strain drs2, stronger effect = lower value 0.996 | locus YAL030W, strain snc1, stronger effect = lower value 1 | locus YBL061C, strain skt5, stronger effect = lower value 0.999 | locus YBR009C, strain hhf1, stronger effect = lower value 0.987 | locus YBR021W, strain FUR4, stronger effect = lower value 1.02 | locus YBR023C, strain chs3, stronger effect = lower value 0.986 | locus YBR171W, strain sec66, stronger effect = lower value 1 | locus YBR229C, strain ROT2, stronger effect = lower value 1.01 | locus YBR231C, strain swc5, stronger effect = lower value 1.01 | locus YBR279W, strain paf1, stronger effect = lower value 0.995 | locus YCL011C, strain gbp2, stronger effect = lower value 0.984 | locus YCL016C, strain dcc1, stronger effect = lower value 0.983 | locus YCL029C, strain bik1, stronger effect = lower value 1 | locus YCL061C, strain MRC1, stronger effect = lower value 0.993 | locus YCL069W, strain vba3, stronger effect = lower value 0.999 | locus YCR088W, strain abp1, stronger effect = lower value 0.993 | locus YDL005C, strain med2, stronger effect = lower value 0.991 | locus YDL035C, strain GPR1, stronger effect = lower value 1 | locus YDL040C, strain nat1, stronger effect = lower value 1 | locus YDL074C, strain BRE1, stronger effect = lower value 1 | locus YDL101C, strain DUN1, stronger effect = lower value 1.03 | locus YDL134C, strain PPH21, stronger effect = lower value 1.04 | locus YDL185W, strain tfp1, stronger effect = lower value 1.03 | locus YDL192W, strain arf1, stronger effect = lower value 0.992 | locus YDR001C, strain nth1, stronger effect = lower value 0.976 | locus YDR069C, strain doa4, stronger effect = lower value 0.981 | locus YDR101C, strain arx1, stronger effect = lower value 0.995 | locus YDR137W, strain rgp1, stronger effect = lower value 0.985 | locus YDR159W, strain sac3, stronger effect = lower value 1.06 | locus YDR162C, strain NBP2, stronger effect = lower value 1.01 | locus YDR195W, strain ref2 0.968 | locus YDR297W, strain sur2, stronger effect = lower value 1.01 | locus YDR318W, strain mcm21, stronger effect = lower value 1 | locus YDR334W, strain swr1, stronger effect = lower value 0.988 | locus YDR335W, strain msn5, stronger effect = lower value 0.985 | locus YDR388W, stronger effect = lower value 1.02 | locus YDR392W, strain spt3, stronger effect = lower value 0.911 | locus YDR502C, strain sam2, stronger effect = lower value 1.04 | locus YEL003W, strain gim4, stronger effect = lower value 1 | locus YEL037C, strain rad23, stronger effect = lower value 0.993 | locus YEL061C, strain CIN8 (second series), stronger effect = lower value 0.993 | locus YEL061C, strain CIN8, stronger effect = lower value 1.02 | locus YER015W, strain faa2, stronger effect = lower value 0.981 | locus YER016W, strain bim1, stronger effect = lower value 1 | locus YER110C, stronger effect = lower value 1.02 | locus YER111C, strain swi4, stronger effect = lower value 0.997 | locus YER155C, strain BEM2 (second series), stronger effect = lower value 1.03 | locus YER155C, strain BEM2, stronger effect = lower value 1 | locus YER167W, strain BCK2, stronger effect = lower value 1 | locus YFR010W, strain ubp6, stronger effect = lower value 0.996 | locus YGL078C, strain dbp3, stronger effect = lower value 1.04 | locus YGL086W, strain mad1, stronger effect = lower value 1.02 | locus YGL167C, strain pmr1, stronger effect = lower value 0.975 | locus YGL173C, strain kem1, stronger effect = lower value 1 | locus YGL227W, strain vid30, stronger effect = lower value 0.985 | locus YGL240W, strain doc1, stronger effect = lower value 1 | locus YGL248W, strain PDE1, stronger effect = lower value 1.05 | locus YGL253W, strain hxk2, stronger effect = lower value 1.02 | locus YGR078C, strain PAC10, stronger effect = lower value 1.02 | locus YGR135W, strain pre9, stronger effect = lower value 1.08 | locus YGR229C, strain SMI1, stronger effect = lower value 0.945 | locus YGR252W, strain gcn5, stronger effect = lower value 1.08 | locus YHR013C, strain ard1, stronger effect = lower value 0.978 | locus YHR027C, strain rpn1, stronger effect = lower value 1 | locus YHR030C, strain SLT2, stronger effect = lower value 1.02 | locus YHR079C, strain IRE1 (second series), stronger effect = lower value 1.01 | locus YHR079C, strain IRE1, stronger effect = lower value 1.03 | locus YHR094C, strain hxt1, stronger effect = lower value 1.01 | locus YHR129C, strain ARP1, stronger effect = lower value 1.01 | locus YHR142W, strain chs7, stronger effect = lower value 0.979 | locus YHR200W, strain rpn10, stronger effect = lower value 1.03 | locus YIL066C, strain RNR3, stronger effect = lower value 1.02 | locus YIL073C, strain SPO22, stronger effect = lower value 1.09 | locus YIL125W, strain kgd1, stronger effect = lower value 1.01 | locus YIR030C, strain dcg1, stronger effect = lower value 1.01 | locus YJL092W, strain hpr5, stronger effect = lower value 0.988 | locus YJL095W, strain BCK1 (second series), stronger effect = lower value 0.987 | locus YJL095W, strain BCK1, stronger effect = lower value 1.08 and 1.04 | locus YJL115W, strain asf1, stronger effect = lower value 0.961 | locus YJL129C, strain trk1, stronger effect = lower value 0.984 | locus YJL134W, strain LCB3, stronger effect = lower value 1.01 | locus YJL154C, strain vps35, stronger effect = lower value 0.99 | locus YJL164C, strain tpk1, stronger effect = lower value 0.963 | locus YJL166W, strain qcr8, stronger effect = lower value 0.993

From PubChem BioAssay AID1159580 (chemical genetic matrix, 2015)
